Among all 5,500 compounds or so, about 2,000 (36%) were called active. Not shown: some 18% with an inconclusive outcome. Rule as the data show it: active = normalized growth mostly below about 0.91 (no sharp cut-off); inconclusive = no clear call, values can overlap the other calls; inactive = mostly above about 0.92. The list shows a part of the results.
Experiment: chemical genetic growth profiling, strain panel (AID 1159580);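 also: tested at 20 µM; growth read once vehicle control cultures reached saturation at 30 °C; 1 = growth at the plate median or of vehicle wells; lower values mean less growth of the strain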
Conditions: S. cerevisiae deletion strains, growth OD
[1] = locus YHR030C, strain SLT2, stronger effect = lower value
[2] = locus YJL095W, strain BCK1, stronger effect = lower value

Measured: normalized growth

Cc1c(O)cc(O)c2c(=O)c(-c3ccc(O)cc3)coc12
inactive: locus YBR021W, strain FUR4, stronger effect = lower value 1.01 | locus YBR229C, strain ROT2, stronger effect = lower value 1 | locus YCL029C, strain bik1, stronger effect = lower value 1.02 | locus YDL035C, strain GPR1, stronger effect = lower value 1.01 | locus YDL074C, strain BRE1, stronger effect = lower value 1.01 | locus YDL101C, strain DUN1, stronger effect = lower value 1.01 | locus YDL185W, strain tfp1, stronger effect = lower value 1.01 | locus YDL192W, strain arf1, stronger effect = lower value 1.02 | locus YDR101C, strain arx1, stronger effect = lower value 1 | locus YDR150W, strain NUM1, stronger effect = lower value 0.997 | locus YDR162C, strain NBP2, stronger effect = lower value 1 | locus YDR318W, strain mcm21, stronger effect = lower value 1 | locus YDR388W, stronger effect = lower value 1.01 | locus YDR502C, strain sam2, stronger effect = lower value 1.01 | locus YEL061C, strain CIN8, stronger effect = lower value 0.993 | locus YER110C, stronger effect = lower value 1.02 | locus YER155C, strain BEM2, stronger effect = lower value 1.01 | locus YER167W, strain BCK2, stronger effect = lower value 1 | locus YGL078C, strain dbp3, stronger effect = lower value 1.01 | locus YGL086W, strain mad1, stronger effect = lower value 1.02 | locus YGL248W, strain PDE1, stronger effect = lower value 1 | locus YGR078C, strain PAC10, stronger effect = lower value 0.978 | locus YGR135W, strain pre9, stronger effect = lower value 1.03 | locus YGR229C, strain SMI1, stronger effect = lower value 0.987 | locus YGR252W, strain gcn5, stronger effect = lower value 0.983 | [1] 1 | locus YHR079C, strain IRE1 (second series), stronger effect = lower value 1 | locus YHR094C, strain hxt1, stronger effect = lower value 1 | locus YHR129C, strain ARP1, stronger effect = lower value 1 | locus YHR200W, strain rpn10, stronger effect = lower value 1.01 | locus YIL066C, strain RNR3, stronger effect = lower value 0.995 | locus YIL073C, strain SPO22, stronger effect = lower value 1.07 | locus YIL125W, strain kgd1, stronger effect = lower value 0.996 | locus YIR030C, strain dcg1, stronger effect = lower value 1.01 | [2] 0.998 | locus YJL134W, strain LCB3, stronger effect = lower value 1 | locus YJL168C, strain set2, stronger effect = lower value 1 | locus YJL187C, strain SWE1 (second series), stronger effect = lower value 0.991 | locus YJR043C, strain POL32, stronger effect = lower value 0.997 | locus YJR075W, strain HOC1, stronger effect = lower value 0.99 | locus YKL009W, strain mrt4, stronger effect = lower value 0.99 | locus YKL068W, stronger effect = lower value 1 | locus YKL085W, strain MDH1 (second series), stronger effect = lower value 0.994 | locus YKL085W, strain MDH1, stronger effect = lower value 0.994 | locus YKL190W, strain CNB1, stronger effect = lower value 0.986 | locus YKR001C, strain vps1, stronger effect = lower value 0.992 | locus YLR039C, strain RIC1, stronger effect = lower value 1.18 | locus YLR058C, strain SHM2, stronger effect = lower value 0.993 | locus YLR102C, strain apc9, stronger effect = lower value 1.01 | locus YLR262C, strain YPT6, stronger effect = lower value 1.21 | locus YLR268W, strain sec22, stronger effect = lower value 1.01 | locus YLR330W, strain CHS5, stronger effect = lower value 1.01 | locus YLR342W, strain FKS1 (second series), stronger effect = lower value 1.02 | locus YLR371W, strain rom2, stronger effect = lower value 1.01 | locus YLR418C, strain cdc73, stronger effect = lower value 0.95 | locus YML016C, strain PPZ1, stronger effect = lower value 1.01 | locus YML032C, strain rad52, stronger effect = lower value 0.995 | locus YML124C, strain tub3, stronger effect = lower value 1.02 | locus YMR078C, strain ctf18, stronger effect = lower value 1.01 | locus YMR223W, strain ubp8, stronger effect = lower value 1.01 | locus YMR263W, strain SAP30, stronger effect = lower value 0.989 | locus YMR307W, strain GAS1, stronger effect = lower value 0.993 | locus YNL067W, strain RPL9B, stronger effect = lower value 0.986 | locus YNL153C, strain GIM3, stronger effect = lower value 0.979 | locus YNL233W, strain BNI4, stronger effect = lower value 0.979 | locus YNL250W, strain rad50, stronger effect = lower value 1.01 | locus YNL271C, strain bni1, stronger effect = lower value 1.02 | locus YNL298W, strain CLA4, stronger effect = lower value 1.01 | locus YNL307C, strain MCK1, stronger effect = lower value 1.01 | locus YNR052C, strain pop2, stronger effect = lower value 1.01 | locus YOL012C, strain htz1 1.03 | locus YOL147C, strain pex11, stronger effect = lower value 0.998 | locus YOR061W, strain CKA2, stronger effect = lower value 1 | locus YOR069W, strain VPS5, stronger effect = lower value 1.01 | locus YOR136W, strain idh2, stronger effect = lower value 0.999 | locus YOR144C, strain elg1, stronger effect = lower value 1 | locus YOR184W, strain ser1, stronger effect = lower value 0.988 | locus YOR316C, strain cot1, stronger effect = lower value 1.02 | locus YPL055C, strain LGE1, stronger effect = lower value 0.944 | locus YPR119W, strain clb2, stronger effect = lower value 1 | locus YPR141C, strain kar3, stronger effect = lower value 1.02 | locus YPR163C, strain tif3, stronger effect = lower value 1 | locus YPR167C, strain met16, stronger effect = lower value 1.03 | strain wtn01, stronger effect = lower value 1.01

COc1cc2oc3cc(OC)c(OC)c(CC=C(C)C)c3c(=O)c2c(O)c1CC=C(C)C
inactive: [1] 0.981 | locus YHR079C, strain IRE1, stronger effect = lower value 0.988 | [2] 0.971 | locus YJR066W, strain TOR1, stronger effect = lower value 0.934 | locus YLR113W, strain HOG1, stronger effect = lower value 0.958 | locus YNL183C, strain NPR1, stronger effect = lower value 0.919 | locus YOR231W, strain MKK1, stronger effect = lower value 0.981 | locus YPL256C, strain CLN2, stronger effect = lower value 0.992

From PubChem BioAssay AID1159580 (chemical genetic matrix, 2015)
